Results filed as inconclusive are left out. Where a call stands in place of a potency, no number is given. Activity calls are given as the source filed them. Calls follow the shape of the full dose curve.

The nature of the experiment: qHTS assay to identify small molecule agonists of the AP-1 signaling pathway - cell viability counter screen (AID 1159525). Also: nearly all actives have a fitted effect of over 55% in size. To be noted: ME-180 (cervical carcinoma) AP-1-bla cells viability, ATP luminescence, 5 h; series mostly up to 76.8 µM. An excerpt:
National Center for Advancing Translational Sciences [NCATS]
NIH Chemical Genomics Center [NCGC]
U.S. Environmental Protection Agency [EPA]
National Institutes of Environmental Health Sciences [NIEHS]
National Toxicology Program [NTP]
U.S. Food and Drug Administration [FDA]
Activator protein-1 (AP-1), a transcription factor, plays an important role in tumor genesis by regulating genes involved in cell proliferation, differentiation, apoptosis, and angiogenesis. AP-1 activity is induced by a complex network of signaling pathways that involves extracellular signals, such as growth factors. The AP-1 protein complex formed from c-Fos and c-Jun binding to the AP-1 response element results in transcriptional activation of genes containing such elements within their promoter.
Low molecular weight molecules have been discovered and developed to modulate various components of these signaling pathways, for example, MAP kinase inhibitors. However, many points of pathway modulation remain untested due to the lack of chemical probes making this signaling locus of general interest.
Using a beta-lactamase reporter-gene under control of the AP-1 response element, a cell-based assay [CellSensor(TM) AP-1-bla ME-180 developed by Invitrogen Corp.] was used to measure EGF-induced signaling. The Tox21 10K library compounds were measured for their ability to positively modulate the action of EC50 EGF on reporter gene activity. Compounds were screened in a 15-pt titration series in 1536-well format. The cytotoxicity of the Tox21 compound library against this cell line was tested in parallel by measuring the intra cellular ATP content in the same wells.
Tox21 Assay Protocol Summary:
2500 cells/5uL in Opti-MEM medium containing 0.5% dialyzed FBS, 0.1 mM NEAA, 1 mM sodium pyruvate and 10 mM HEPES was dispensed into 1536-well black wall/clear bottom plates using a Multidrop dispenser and cells were cultured at 37 degrees Celsius overnight. Next day 23 nL of compounds dissolved in DMSO, positive controls or DMSO were delivered to each well using a pin tool. The plates were incubated at 37 degrees Celsius for 5 hours. 1 uL of LiveBLAzerTM B/G FRET substrate (Solution A+B+C+D) was added to each well using a Flying Reagent Dispenser. After incubated at room temperature for 2.5 hours the plates were measured on an EnVision plate reader at Excitation 405nm, Emission1=460nm and Emission 2=530nm. The %Activity was determined from the ratio of 460nm/530nm.
After the plates were read for Beta-Lactamase assay on Envision; 3 ul Cell Titer Glo (Promega) was added to measure the cytotoxicity and the plates were then incubated at RT in dark for 30 min. The luminescence was read on ViewLux (Perkin Elmer, Shelton, CT) using 6 sec exposure. ViewLux data was expressed as relative luminescence units.
For primary data analysis, raw plate reads for each titration point were first normalized relative to […] EGF control (100%) and DMSO only wells (basal, 0%).
For primary data analysis for viability assay, raw plate reads for each titration point were first normalized Tetra n-octyl ammonium bromide control (-100%) and DMSO (control, 100%).
For `C#CCN(C)[C@H](C)Cc1ccccc1`, the Potency result is “inactive”. For `CC(C)NC(=O)N1CC(=O)N(c2cc(Cl)cc(Cl)c2)C1=O`, the Potency entry was “inactive”. With `CC(C)OC(=O)Nc1ccccc1` the entry was “inactive”. With `C=C(C)CCl` the entry was “inactive”. Next, `OC(O)C(Cl)(Cl)Cl`: “inactive”; `COC(=O)c1ccccc1C(=O)OC`: “inactive”; `CC(C)(C)OOC(C)(C)C`: “inactive”.

For `O=NN1CCCC1`, the Potency result was “inactive”. For `CCNc1nc(NC(C)C)nc(SC)n1`, the Potency result was “inactive”. Next, `CC(C)=C[C@@H]1[C@@H](C(=O)OCc2coc(Cc3ccccc3)c2)C1(C)C`: “inactive”; `C[C@]12CC[C@H]3[C@@H](CC[C@@]45O[C@@H]4C(O)=C(C#N)C[C@]35C)[C@@H]1CC[C@@H]2O`: “inactive”. Take `CCC(C)(CC)c1cc(NC(=O)c2c(OC)cccc2OC)on1`: the Potency entry was “inactive”. Take `CCc1cccc(C)c1N(C(=O)CCl)C(C)COC` (stereo not given): the Potency result is “inactive”. With `CC(C)C#N`, the Potency entry was “inactive”. As for `CCNc1nc(NC(C)(C)C)nc(SC)n1`, the Potency entry is “inactive”.

Turning to `c1ccc(OP(Oc2ccccc2)Oc2ccccc2)cc1`, the Potency entry is “inactive”. With `CCOC(=O)c1ccccc1C(=O)OCC` the entry was “inactive”; with `Cc1cccc([N+](=O)[O-])c1`, “inactive”. In the case of `CC(Br)C(=O)O` (stereo not given), the Potency entry was “inactive”. On to `BrCCBr`, for which the Potency result is “inactive”.

Take `Cc1ccc(N)cc1Cl`: the Potency result was “inactive”. For `O=C(O)c1ccccn1`, the Potency entry was “inactive”. Next, `CN(C)[C@@H]1C(=O)C(C(N)=O)=C(O)[C@@]2(O)C(=O)C3=C(O)c4c(O)cccc4[C@@](C)(O)[C@H]3C[C@@H]12`: “inactive”. With `CCOP(=S)(OCC)SCCSCC` the entry was “inactive”; with `COc1ccc2c3c1O[C@H]1[C@@H](O)C=C[C@H]4[C@@H](C2)N(C)CC[C@@]341`, “inactive”. With `Cc1cc(-c2cc(C)c(N)c(C)c2)cc(C)c1N` the entry was “inactive”; with `Nc1ccc(Cc2ccc(N)cc2)cc1`, “inactive”.

Consider `CC(C)(C)C(O)(CCc1ccc(Cl)cc1)Cn1cncn1` (stereo not given), for which the Potency result is “inactive”.

For the molecule `Nc1ccc(Br)cc1`, the Potency result is “inactive”. As to `Nc1c(Cl)c(Cl)nc(C(=O)O)c1Cl`, the Potency entry was “inactive”. Regarding `CON(C)C(=O)Nc1ccc(Cl)c(Cl)c1`, the Potency result was “inactive”. As to `OCCN(CCO)CCO`, the Potency entry was “inactive”. Turning to `NCCc1ccc(O)cc1`, the Potency result was “inactive”. Consider `O=[N+]([O-])c1ccc([As](=O)(O)O)cc1`, for which the Potency entry is “inactive”. In the case of `Clc1ccccc1Cl`, the Potency entry is “inactive”. Regarding `CC1C=[C-]C=C1.[C-]#[O+].[C-]#[O+].[C-]#[O+].[Mn]`, the Potency result was “inactive”. With `Clc1cccc(Cl)c1Cl` the entry was “inactive”. Next, `Oc1ccccc1Cl`: “inactive”. Next, `CCCCOC(=O)c1ccccc1C(=O)OCCCC`: “inactive”. With `CN(N=O)c1ccccc1`, the Potency result is “inactive”.

The values are drawn from PubChem BioAssay (Tox21).
